Among all 68,000 compounds or so, about 2,700 (4%) showed an effect of 50% or more. The sample holds strong results, similar compounds and a random draw of the others, so the mix is not that of the screen.
tested on: Plasmodium berghei; assay: Screen against P. berghei liver stage (PbLuc), transformed with Luciferase, at 2uM; assay type: functional, HepG2; conditions: tested at 2 uM

| Structure (SMILES) | INHIBITION |
| --- | --- |
| O=C(NCc1ccc(Cl)s1)c1cc(CN2CCCC(O)C2)on1 (configuration not stated) | 4.38% |
| CNC(=O)COc1cccc(CNC(=O)c2c(C)noc2C)c1 | 24.36% |
| CC(C)(C)OC(=O)N1CCN(C(=O)c2cnn3c2OCCC3)CC1 | -14.01% |
| Fc1ccccc1-c1cccc(C2CCCN(C3CCOCC3)C2)n1 (configuration not stated) | 25.4% |
| CCCC(C)NC(=O)c1ccc(-c2ccco2)[nH]c1=O (configuration not stated) | -1.87% |
| Cc1ccc(C)n1-c1ccsc1C(=O)NCC(=O)N1CCCC1 | 36.34% |
| Cc1c(NCc2ccc(C#N)cc2)cccc1S(=O)(=O)NC1CC1 | 21.14% |
| CN(C)C(=O)N1Cc2nnn(C)c2C(COCc2cccnc2)C1 (configuration not stated) | -16.25% |
| CN(C)C(=O)N1CCN(C(=O)CCc2ccccc2)[C@H]2CS(=O)(=O)C[C@H]21 | -93.14% |
| CNC(=O)C1=NOC2(CCN(Cc3nccs3)C2)C1 (configuration not stated) | 5.9% |
| CN(Cc1noc(C2CC2)n1)C1CCN(CCn2cc(C#N)cn2)C1 (configuration not stated) | -9.17% |
| CCOc1ccc(SCCNS(=O)(=O)CC)cc1 | 20.15% |
| CCc1cc(C(F)(F)F)n2nc(C3CCCN3C(=O)COC)cc2n1 (configuration not stated) | 33.56% |
| CN(Cc1cc(C2CC2)on1)C(=O)CN1C(=O)OC(C)(C)C1=O | 37.41% |
| O=C(CCOc1ccc(F)cc1)N1CCCC1Cn1cccn1 (configuration not stated) | 70.27% |
| Cc1cccc(C2(NCCCS(C)(=O)=O)CCCC2)c1 | 36.28% |
| O=C(Cc1cnccn1)N1C[C@@H]2CC[C@H]1CN(Cc1cscn1)C2 | -41.49% |
| Cc1noc(C)c1C(=O)N1CCC(n2cccn2)CC1 | 61.52% |
| O=c1c2ccccc2ncn1Cc1cc(C2CC2)[nH]n1 | 34.98% |
| CC(=O)Nc1ccc(C(=O)N(C)Cc2cccc(F)c2)s1 | 45.05% |
| Cc1ccc(-c2ccc(C3CNCCO3)nc2)cc1 (configuration not stated) | 81.51% |
| CCOCc1cncc2c1CCN(S(=O)(=O)c1ccccc1)C2 | -18.7% |

| Structure (SMILES) | INHIBITION |
| --- | --- |
| O=C(CCc1cc(Cl)no1)N1CCC(c2cc3ncccc3cn2)CC1 | 15.72% |
| CC(C)(O)CCc1ccc(C(=O)NCC2CCCOC2)cc1 (configuration not stated) | 42.27% |
| CC(C(=O)N(C)C)N1CCCN(C(=O)Oc2ccccc2)CC1 (configuration not stated) | 10.43% |
| CCN(CCC1CCN(C(=O)NCc2nncn2CC)CC1)CC1CC1 | 56.4% |
| CC1=Nc2c(c(=O)[nH]n2C(C)C)C(c2ccc(F)c(F)c2)S1 (configuration not stated) | -52.59% |
| Cn1nc2c(cc1=O)CN(c1ncnc3ccsc13)CC2 | -37.96% |
| CC(C)NC(=O)N1C[C@@H](F)[C@@H](OCc2nc3ccccc3o2)C1 | 16.47% |
| Cc1nccn1CCC(=O)N1CCC2(CCC(=O)N(CC3CC3)C2)CC1 | -63.27% |
| CC(Cn1cccn1)NC(=O)NCc1cccnc1 (configuration not stated) | 61.3% |
| Cc1cnc(CN(C)Cc2cccc(OC(F)(F)F)c2)cn1 | 8.59% |
| c1cnc(N2CCCC(c3cc4cccnc4[nH]3)C2)nc1 (configuration not stated) | 14.47% |
| O=C(C1CCCO1)N1CCC2(CC1)COCCN(Cc1cccnc1)C2 (configuration not stated) | 55.49% |
| CCc1csc(NC(=O)NCc2ccccn2)n1 | 29.32% |
| CCOc1nnc(CN2CCCC(c3nc4ccccc4[nH]3)C2)s1 (configuration not stated) | 53.63% |
| CCc1[nH]c2c(CNC(=O)C3CNC(=O)C3)cc(C)cc2c1C (configuration not stated) | 53.05% |
| COCCC1CN(Cc2cn(CCC(N)=O)c3ccccc23)CCO1 (configuration not stated) | 26.22% |
| COc1cn(-c2ccccc2)nc1C(=O)NCCN1CCCC(C)C1 (configuration not stated) | 66.2% |
| COc1cc2nc3n(c(=O)c2cc1OC)CCN(C(=O)C1CCC1)CC3 | -50.24% |
| COc1cccc(CC2(C(=O)O)CCN(c3nccs3)CC2)c1 | 50.59% |
| COc1ncccc1CNC(=O)c1c[nH]c(=O)c(Br)c1 | 37.18% |
| CCc1cc(CNCc2ccccc2N(C)C2CCN(C)CC2)on1 | -19.27% |
| O=C(NC1CC1)[C@@H]1CCO[C@@H]2CCN(Cc3ccco3)C[C@H]21 | 46.73% |

| Structure (SMILES) | INHIBITION |
| --- | --- |
| Cc1oncc1C(=O)NCC(c1ccccc1Cl)N1CCOCC1 (configuration not stated) | 8.6% |
| CC(C)n1nc(CN2CCCC2)c2c1CN(CC1CC1)CC2 | -29% |
| O=C(NC1CCC1)[C@H]1C[C@H]2CN(S(=O)(=O)c3ccccc3)C[C@@H]1O2 | 24.34% |
| O=S(=O)(c1ccccc1F)N1CCC(Oc2cccnn2)CC1 | 51.31% |
| CCOc1ccc(CNC(=O)c2cnc(OC)nc2)cc1 | 58.98% |
| CC(C)C(=O)NS(=O)(=O)c1ccc(F)c(C(F)(F)F)c1 | 18.82% |
| Cc1ccc(CNC2CCCc3c2cnn3C)s1 (configuration not stated) | 28.51% |
| O=C(O)COCC(=O)NC1CC2(CCCCC2)Oc2ccccc21 (configuration not stated) | 13.22% |
| C[C@H]1CN(C(=O)c2cccc(F)c2Cl)CCN1S(C)(=O)=O | -33.29% |
| CC(=O)N1CCN([C@@H]2CCC[C@@H](NC(=O)c3cccnc3)[C@H]2O)CC1 | 20.44% |
| COCCC1COC2(CCN(C(=O)c3cccnc3)CC2)C1 (configuration not stated) | 1.81% |
| CCc1cnc(C)nc1NCC(O)CN1CCCCCC1 (configuration not stated) | 80.68% |
| CC1(C)CC(N(Cc2cccnc2)Cc2cccc(F)c2)CC(C)(C)N1 | -4.26% |
| CCC(CC)NC(=O)c1ncn2c1CN(CC)S(=O)(=O)c1ccccc1-2 | 14.52% |
| CNc1cc(C)nc(C2CN(Cc3cncs3)CCO2)c1 (configuration not stated) | -29.68% |
| Cc1nn(C)c(N2CCOCC2)c1CNCc1ccccc1CO | 50.18% |
| CCN1CC(COC(=O)c2cc(C)nn2CC)CC1=O (configuration not stated) | 3.46% |
| CC(C)c1n[nH]c(C(=O)Nc2ccccn2)c1Br | 78.42% |
| OCCOc1ccc(NCc2cccc3cccnc23)cn1 | 67.44% |
| CCN(CC)C(=O)[C@@H]1C[C@H](N)CN1C(=O)c1cc2c([nH]c1=O)CCC2 | 22.89% |
| Cc1cc(-c2ccc(C(C)N3CCOCC3)cc2)cnc1N (configuration not stated) | -38.09% |
| CCc1ccc(S(=O)(=O)N2CC[C@@](O)(CCOC)[C@H](C)C2)cc1 | 26.74% |

| Structure (SMILES) | INHIBITION |
| --- | --- |
| CN(c1ccccc1)S(=O)(=O)c1cc2c(c(C(=O)O)c1)OCCO2 | 53.19% |
| Cc1cc(-c2cnc(N3CCC(C(N)=O)CC3)nc2C(C)C)on1 | -12.93% |
| CN(c1ccc(C(=O)NCCN2CCOCC2)c(Cl)c1)S(C)(=O)=O | 2.31% |
| Cc1ccc(-c2ncc(CNc3cnccc3CO)s2)cc1 | -13.13% |
| CN1CCC2(C=C(C(=O)N(C)C)c3ccccc32)CC1 | -10.89% |
| CC(=O)c1cccc(NC(=O)Cn2cnc(-c3ccccc3)cc2=O)c1 | 3.11% |
| O=S(=O)(NCC1OCCc2cn(Cc3ccccn3)nc21)C1CC1 (configuration not stated) | 50.32% |
| CCc1nccn1C1CCCN(C(=O)c2cnn3ccc(C)nc23)C1 (configuration not stated) | -14.3% |
| Cc1[nH]c2ccc(C(=O)N3C[C@@H](O)[C@H](N4CCOCC4)C3)cc2c1C | 21.97% |
| COc1ncccc1CN1C[C@@H]2OCCN(CCN(C)C)[C@@H]2C1 | 22.18% |
| Cc1cccc(CN2CC[C@H]3[C@H]2CCN3Cc2cnn(C)c2)n1 | 46.68% |
| N#Cc1cccc(CN2CC[C@@H]3CN(c4ncccn4)CCO[C@@H]3C2)c1 | 14.94% |
| Cc1ccc(C(CNCc2ncc[nH]2)N2CCOCC2)s1 (configuration not stated) | 6.4% |
| Cc1cnn(C2CCCN(C(=O)c3sccc3-n3cnnn3)C2)c1 (configuration not stated) | 51.21% |
| O=C(c1cccc(-n2cccn2)c1)N1CCCOC(CN2CCCC2)C1 (configuration not stated) | 33.9% |
| CCc1ccc(-c2cc(C(F)(F)F)nc(N3CCC(N)CC3)n2)cc1 | 16.36% |
| O=C(C1CN(CC2CC2)CC12CCOCC2)N1CCCC1 (configuration not stated) | 31.41% |
| CCCS(=O)(=O)NC(C)C(=O)NCc1ccc(N2CCN(C)CC2)nc1 (configuration not stated) | -34.5% |
| Cc1ccc(C(=O)NC2CCCCNC2=O)c(=O)[nH]1 (configuration not stated) | -4.09% |
| CCOC(=O)C1CCCN(c2ccc(-c3nc(C)no3)cn2)C1 (configuration not stated) | -9.62% |
| COc1ccc(C)cc1CN(C)CCCNS(C)(=O)=O | -81.99% |
| CCC1=N[C@@]2(CC[C@@H]3CN(S(=O)(=O)CC(C)C)C[C@@H]32)C(=O)N1CC | 47.53% |

| Structure (SMILES) | INHIBITION |
| --- | --- |
| O=C(c1cnccn1)N1C[C@@H]2OCC(=O)N(CC3CCCCC3)[C@@H]2C1 | -26.14% |
| CCN1CC(C(=O)NCc2ccccc2-n2cccn2)CC1=O (configuration not stated) | 24.91% |
| CC1CN(S(=O)(=O)c2ccc(C(=O)NCC(F)F)cc2)CCCO1 (configuration not stated) | 9.21% |
| CCN(CC)c1nc(Nc2cccc(C(=O)O)c2)nc2ccccc12 | 22.51% |
| c1csc(-c2nc(CN3CCOC(Cn4cccn4)C3)cs2)c1 (configuration not stated) | 45.83% |
| Cc1n[nH]c(C2CN(CC(=O)NCCc3ccc(F)cc3)CCO2)n1 (configuration not stated) | 5.47% |
| O=c1[nH]c(-c2cccnc2)nc2c1CCN(S(=O)(=O)N1CCCC1)C2 | -15.3% |
| CC(=O)N1CC2(CCCN2Cc2ccc(Cl)cc2)Cc2ccccc21 (configuration not stated) | 6.9% |
| Cc1ccc(N2CC[C@H]3O[C@@H](C(=O)NCc4ccco4)CC[C@H]32)nn1 | 4.64% |
| Cc1nc(CCN)cc(N(C)Cc2nc3ccc(F)cc3[nH]2)n1 | -3.87% |
| CCOC(=O)NC(CNC(=O)c1ncccn1)CC(C)C (configuration not stated) | 2.41% |
| COCC1c2c(cnn2C)CCN1Cc1ccsc1 (configuration not stated) | -61.95% |
| Cn1nccc1-c1cccc(CC2CCN(S(C)(=O)=O)C2)n1 (configuration not stated) | -30.88% |
| CS(=O)(=O)NC[C@]12COC[C@H]1CN(CC1CCCC1)C2 | 13.65% |
| Cc1csc(C(Cc2ccsc2)NC(=O)CN(C)Cc2cccnc2)n1 (configuration not stated) | 55.29% |
| CN(CCn1nc2ccccn2c1=O)CC(=O)NC1CC1 | 16.6% |
| O=C(N[C@@H]1CN[C@H]2CCCO[C@H]21)c1cccnc1 | 33.69% |
| COc1ccc(CN(C)C(=O)Cc2c(C)nn(C)c2C)cc1F | 51.31% |
| O=C(Cc1ccc2c(c1)CCC2)N1CCCC(n2cccn2)C1 (configuration not stated) | -0.71% |

From ChEMBL document CHEMBL4513216, “Probing the Open Global Health Chemical Diversity Library for Multistage-Active Starting Points for Next-Generation Antimalarials” (ACS Infect Dis, 2020)
